Bioassay records deposited in PubChem by several laboratories.
CYP2C9 act – CYP2C9 (human) activation; activation factor at 5 µM; recombinant CYP2C9, luciferin-H conversion, luminescence; stronger effect = higher value; factor 1 = untreated enzyme, 0 = blocked; P11712; AID 1024; 96,000 tested, 1.4% active;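 active = activation factor of 2 or more for CYP2C9 at a 5 µM dose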;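 also: 0 = sulfaphenazole-blocked wells and 1 = vehicle-only wells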
CYP2C9 inhib – blocks human cytochrome P450 2C9. P11712. CYP2C9 Supersomes, luciferin-H conversion, luminescence. inhibition, % at 5 µM. 96,000 tested, 20% active. AID 777;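 active = blocking of liver enzyme CYP2C9 beyond about 50% at 5 µM, limit read from the data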
CYP2C19 inhib – blocks human cytochrome P450 2C19 | P33261 | CYP2C19 Supersomes, luciferin-H EGE luminescence, 30 min | inhibition, % at 5 µM | AID 778 | 96,000 tested, 21% active;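 active = CYP2C19 inhibition above a set limit at 5 µM in the primary screen, cut at about 50% in these data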;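 also: plate controls were negative control wells for no effect and 2.5 mM tranylcypromine positive control for full effect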
EphB4 antag – EphB4-ephrin-B2 interaction antagonism | inhibition, % at 7 µM | EphB4 LBD / TNYL-RAW-Alexa532 peptide, fluorescence polarization | AID 720 | 97,000 tested, 0.15% active;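 active = inhibition above the screen-wide mean inhibition plus 3 SD, cut at about 15% in these data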;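 also: 0% = DMSO wells and 100% = excess unlabeled TNYL-RAW peptide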
Target sequence (P54760 whole entry, looked up, the tested form may be a part): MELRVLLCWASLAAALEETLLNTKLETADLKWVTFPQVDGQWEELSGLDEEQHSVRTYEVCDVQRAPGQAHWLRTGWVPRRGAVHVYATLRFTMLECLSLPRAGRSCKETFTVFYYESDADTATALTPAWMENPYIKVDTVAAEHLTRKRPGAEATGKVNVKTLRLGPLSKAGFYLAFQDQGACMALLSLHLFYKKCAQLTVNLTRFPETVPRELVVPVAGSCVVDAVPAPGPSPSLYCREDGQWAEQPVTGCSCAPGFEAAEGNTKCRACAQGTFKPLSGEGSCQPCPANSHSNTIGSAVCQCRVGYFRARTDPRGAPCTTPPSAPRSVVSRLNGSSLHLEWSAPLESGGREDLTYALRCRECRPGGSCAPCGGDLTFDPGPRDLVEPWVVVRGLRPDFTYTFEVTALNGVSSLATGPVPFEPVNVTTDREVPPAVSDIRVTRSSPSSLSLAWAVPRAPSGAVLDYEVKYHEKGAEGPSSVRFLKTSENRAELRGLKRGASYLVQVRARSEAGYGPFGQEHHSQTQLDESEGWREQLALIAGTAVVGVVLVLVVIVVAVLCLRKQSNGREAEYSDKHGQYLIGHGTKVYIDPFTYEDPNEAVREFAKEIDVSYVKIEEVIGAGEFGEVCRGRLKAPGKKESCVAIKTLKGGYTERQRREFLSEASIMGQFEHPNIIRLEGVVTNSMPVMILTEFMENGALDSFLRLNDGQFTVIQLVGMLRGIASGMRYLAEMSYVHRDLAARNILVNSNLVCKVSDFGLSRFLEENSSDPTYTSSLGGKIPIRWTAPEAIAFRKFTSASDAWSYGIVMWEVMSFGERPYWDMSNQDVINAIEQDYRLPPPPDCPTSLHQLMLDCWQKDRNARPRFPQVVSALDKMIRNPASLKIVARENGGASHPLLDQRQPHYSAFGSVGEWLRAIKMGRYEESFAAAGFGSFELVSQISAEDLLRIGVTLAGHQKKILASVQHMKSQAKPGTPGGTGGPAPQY
CYP2C19 activ – cytochrome P450 2C19 (human) activation; P33261; recombinant CYP2C19, luciferin-H EGE luminescence; stronger effect = higher value; 0 = fully inhibited enzyme, 1 = untreated enzyme; activation factor at 5 µM; 96,000 tested, under 10 active;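 active = activation factor of at least 2 at 5 µM in the primary screen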;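 also: 0 = wells with 2.5 mM tranylcypromine and 1 = vehicle-only wells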
* hit, by the source's call; · = no result shown. Most compounds without a hit are left out; they make up all but 27% or so of the library.

SMILES	CYP2C9 act	CYP2C9 inhib	CYP2C19 inhib	EphB4 antag	CYP2C19 activ
O=C(c1ccccc1)c1ccc(N2CCOCC2)c(NC(=O)c2ccco2)c1	·	·	·	-7	·
CN(C(=O)c1ccccn1)c1nnc(-c2cnccn2)s1	0.9	6	-2	5	1
CCOc1ccc(C(=O)NC(=S)Nc2ccccc2N2CCC(C)CC2)cc1[N+](=O)[O-]	0.3	72*	27	3	0.7
Cc1ccc(-n2nc(C)c3c2OC(N)=C(C#N)C3c2ccco2)cc1 (stereo not given)	0.6	37	18	-4	0.8
Cc1ccc(-c2nn(C)c(=O)c3ccccc23)cc1S(=O)(=O)N1CCCC1	0.4	63*	51*	-1	0.5
C=CCn1c(SC2CCOC2=O)nc2scc(C3CC3)c2c1=O (stereo not given)	0.2	77*	83*	-7	0.2
O=S(=O)(Cc1ccccc1)N1CCCC(c2nc(-c3ccc(F)cc3)no2)C1 (stereo not given)	0.9	10	20	-4	0.8
O=C(NC1CCCC1)C(c1ccncc1)N(Cc1ccccc1)C(=O)Cc1cccs1 (stereo not given)	0.6	39	61*	4	0.4
O=C(CSc1nc(-c2ccccc2)c(-c2ccccc2)[nH]1)N1CCN(S(=O)(=O)c2ccccc2)CC1	0.2	80*	86*	2	0.1
CCCCOC(=O)c1ccc(NC(=O)c2ccoc2C)cc1	0.8	20	39	9	0.6
Cc1ccc(OCCN2CCCCCC2)c(C)c1	0.8	15	58*	0	0.4
COC(=O)c1cc(OC)c(OC)cc1NC(=O)CSc1nnnn1Cc1ccccc1	0.2	82*	75*	8	0.3
O=S(=O)(Nc1nc2ccccc2nc1NCc1ccco1)c1ccc(Cl)cc1	0	98*	51*	4	0.5
O=C(Nc1ccncc1)c1ccc2c(c1)OCCO2	0.5	50*	77*	·	0.2
c1cncc(-c2nc(-c3ccc4c(c3)OCO4)cs2)c1	0.6	37	69*	-4	0.3
Cn1c(=O)c2c(nc(CN3CCN(C(=O)c4ccco4)CC3)n2Cc2ccc(F)cc2)n(C)c1=O	1	-5	-5	1	1
O=C(c1ccccc1)N(c1ccccc1)C1C=CS(=O)(=O)C1 (stereo not given)	0.8	17	25	-4	0.7
Cc1cc(C(=O)N(C2CCCCC2)C2CCCCC2)no1	0.9	10	8	2	0.9
COc1ccc(Cc2nnc(NC(=O)c3ccco3)s2)cc1	0.3	65*	37	-2	0.6
CCN(CC)C(=O)CSc1nc2cc3c(cc2c(=O)n1Cc1ccc2c(c1)OCO2)OCO3	1.1	-6	-17	·	1.2
C=CCOc1ccc(C2OC34CCCCC3C(C#N)(C#N)C2(C#N)C(=N)O4)cc1 (stereo not given)	0.8	16	5	-4	0.9
O=C(CCN1C(=O)c2ccccc2C1=O)N1CCN(C(=O)c2ccccc2)CC1	0.8	20	8	-7	0.9
CC(=O)c1c(C)nn(CC(O)Cn2c3c(c4cc(C)ccc42)CCCC3=O)c1C (stereo not given)	0.3	67*	54*	-1	0.5
O=C(NCCc1c[nH]c2ccccc12)c1cccnc1	1	4	39	3	0.6
CN(C)C(=O)COC(=O)/C=C/c1ccccc1[N+](=O)[O-]	2.1*	-108	-10	3	1.1
SMILES	CYP2C9 act	CYP2C9 inhib	CYP2C19 inhib	EphB4 antag	CYP2C19 activ
Cc1cccc(NC(=O)CSc2nnc(Cn3nnc(-c4ccccc4)n3)n2-c2ccccc2)c1	0.9	10	23	8	0.8
COc1ccc(NC(C)=O)cc1NC(=O)CN1CCN(CC(=O)Nc2ccccc2Cl)CC1	0.8	23	46	-6	0.5
Cc1cc(C(C)(C)C)cc(S(=O)(=O)Nc2cccc(C(=O)O)c2)c1C	1.1	-5	-8	5	1.1
COc1ccc(/C=N/NC(=O)c2ccc(Cn3cc([N+](=O)[O-])cn3)o2)c(OC)c1C	1.1	-7	-14	-5	1.1
Cc1ccc2[nH]cc(C(=O)CN3CCN(C)CC3)c2c1	1.1	-7	-9	5	1.1
Nc1nc(SCC(=O)Nc2cc(-c3ccccc3)nn2-c2ccccc2)n[nH]1	0.4	60*	94*	6	0.1
Cc1sc(NC(=O)CSc2nnc(COc3ccccc3)n2C)c(C#N)c1C	0.9	13	10	-1	0.9
Cc1ccc(C)c(NC(=O)CSc2nnc([C@@H](N)Cc3ccccc3)o2)c1	0.9	10	48	-2	0.5
O=C(COC(=O)c1ccccc1NC(=O)c1ccccc1)c1ccc([N+](=O)[O-])cc1	0.3	70*	63*	5	0.4
